TDP1 inh – inhibitors of human tyrosyl-DNA phosphodiesterase TDP1; recombinant TDP1, AlphaScreen DNA substrate cleavage; Potency, µM (highest dose often 130 µM), usual class: inhibitors; actives 0.28% (n = 350,000); AID 485290; further: nearly all actives have a fitted effect of over 40% in size
Target sequence (Q9NUW8 whole entry, looked up): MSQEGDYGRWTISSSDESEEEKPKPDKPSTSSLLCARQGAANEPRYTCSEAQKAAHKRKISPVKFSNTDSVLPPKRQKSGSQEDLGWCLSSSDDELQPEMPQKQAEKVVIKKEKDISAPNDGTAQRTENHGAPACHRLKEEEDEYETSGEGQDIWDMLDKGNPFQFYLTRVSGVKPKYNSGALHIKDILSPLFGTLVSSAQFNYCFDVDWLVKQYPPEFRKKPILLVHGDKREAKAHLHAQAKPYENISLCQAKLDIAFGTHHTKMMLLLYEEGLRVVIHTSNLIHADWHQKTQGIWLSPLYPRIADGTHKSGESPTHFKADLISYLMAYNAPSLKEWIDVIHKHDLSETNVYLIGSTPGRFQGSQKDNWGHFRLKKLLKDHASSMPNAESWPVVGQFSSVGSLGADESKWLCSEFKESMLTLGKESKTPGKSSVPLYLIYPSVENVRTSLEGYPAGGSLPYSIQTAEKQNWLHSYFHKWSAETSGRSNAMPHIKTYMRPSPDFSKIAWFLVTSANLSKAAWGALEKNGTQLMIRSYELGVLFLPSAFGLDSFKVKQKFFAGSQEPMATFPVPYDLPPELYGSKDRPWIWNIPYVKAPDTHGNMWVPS
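Signal: AlphaScreen proximity between streptavidin donor and anti-FITC acceptor beads on intact substrate. Reaction: Tdp1 1 nM, substrate 15 nM final, 5 min RT after 15 min compound preincubation.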
FEN1 inh-1 – human FEN1 inhibition. P39748. AID 588795. actives 0.35% (n = 390,000). Recombinant FEN1 flap cleavage, fluorescence, 15 min. Potency, µM (doses to about 114 µM), hits mostly inhibitors; further: nearly all actives have a fitted effect of over 65% in size
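Reaction started by adding substrate (50 nM final) to 10 nM enzyme after 15 min room-temperature compound preincubation. Reads at 0 and 15 min, with data normalized and fitted to a four-parameter Hill equation.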
APE1 inh – blocks human APE1 abasic DNA cleavage; P27695; recombinant APE1, TAMRA/BHQ-2 abasic DNA cleavage fluorescence; Potency, µM (top dose mostly 65.8 µM), actives largely listed as inhibitors; actives 0.35% (n = 350,000); AID 2517; further: nearly all actives have a fitted effect of over 55% in size
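APE1 at 0.75 nM final was preincubated with compound 15 min at room temperature, then 50 nM double-stranded THF abasic-site substrate (5'-TAMRA/3'-BHQ-2) was added. Fluorescence (ex 525/em 598 nm) was read kinetically; third-minus-first read gave activity.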
RECQ1 inh-1 – RECQ1 (human) helicase inhibition; AID 2549; Potency, µM (titrated, usually from 57.3 µM), most hits filed as inhibitors; RECQ1 DNA unwinding, red fluorescence kinetic read; P46063; actives 0.54% (n = 240,000); further: nearly all actives have a fitted effect of over 30% in size
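RECQ1T1 50 nM; forked duplex (20 bp + 30-nt ss tails) 200 nM, ATP 2 mM final; pH 8.0, 2 mM MgCl2, 2.5 ug/ml poly(dI-dC); 15 min compound preincubation; discontinuous kinetic read over 2 h at RT.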
BLM inh – inhibitors of human Bloom syndrome helicase BLM | AID 2528 | P54132 | recombinant BLM DNA unwinding, fluorescence dequenching | actives 0.2% (n = 350,000) | Potency, µM (titrated, usually from 56.1 µM), usual class: inhibitors; further: nearly all actives have a fitted effect of over 35% in size
RECQ1 inh conf – confirmation of human RECQ1 helicase inhibitors; shares compounds with RECQ1 inh-1; RECQ1 helicase DNA unwinding, fluorescence; Potency, µM (titrated, usually from 229 µM), hits mostly inhibitors; actives 28% (n = 610); AID 2708; further: nearly all actives have a fitted effect of over 45% in size
ADP FP counter – displaces ADP in a fluorescence polarization counter-screen for RECQ1 hits. shares compounds with RECQ1 inh-1. ADP fluorescence polarization displacement counterscreen. Potency, µM (highest dose often 228 µM), hits mostly inhibitors. actives 27% (n = 530). AID 2711; further: nearly all actives have a fitted effect of over 45% in size
RECQ1 inh-2 – RECQ1 helicase inhibition confirmed, round 2; shares compounds with RECQ1 inh-1; recombinant RECQ1 DNA unwinding, red fluorescence; Potency, µM (titrated, usually from 119 µM), usual class: inhibitors; actives 15% (n = 1,100); AID 504841; further: nearly all actives have a fitted effect of over 50% in size
FEN1 inh-2 – confirmation of human FEN1 inhibitors; shares compounds with FEN1 inh-1; FEN1 flap cleavage, TAMRA/BHQ2 fluorogenic DNA substrate; Potency, µM, usual class: inhibitors; actives 79% (n = 880); further: nearly all actives have a fitted effect of over 60% in size
Numbers stand for hits; [ ] = dose if it differs, or a comment. This is a sample that favours compounds with a hit; in the whole collection about 0.92% have one here. The call rests on the fitted dose curve; in most records, active means well fitted curve in the direction sought with a large enough effect; inconclusive means small, poorly fitted or top-dose-only effect, or another doubt; inactive means no such curve, though single readings can be large; an effect the other way counts as inactive or inconclusive.

What do the screens show for `COc1ccc(-c2cc(C(=O)O)no2)cc1`?
TDP1 inh: inactive; FEN1 inh-1: inactive; APE1 inh: inactive; RECQ1 inh-1: inconclusive; BLM inh: inactive; RECQ1 inh-2: inactive

Results for O=C(COC(=O)c1ccc(Br)o1)Nc1ncc(Cl)cc1Cl ?
TDP1 inh: inactive; FEN1 inh-1: inactive; APE1 inh: inactive; RECQ1 inh-1: inactive; BLM inh: inactive

What do the screens show for `CCC/C=C(\CCC)C(NS(=O)(=O)c1ccc(-c2ccccc2)cc1)c1ccc(C(=O)OC)cc1` (configuration not stated)?
TDP1 inh: inactive; APE1 inh: inactive; RECQ1 inh-1: inactive; BLM inh: inactive

What do the screens show for `CCCNc1ncnc2c1c(-c1ccccc1)cn2-c1ccccc1`?
TDP1 inh: inactive; FEN1 inh-1: inactive; BLM inh: inactive

Results for Cc1ccc(NCc2ccc(O)c3ncccc23)cc1 ?
TDP1 inh: inactive; FEN1 inh-1: inactive; APE1 inh: inactive; RECQ1 inh-1: inactive; BLM inh: inactive

What do the screens show for `NC(=S)n1[nH]c(-c2ccc([N+](=O)[O-])cc2)c(N=Nc2cccc([N+](=O)[O-])c2)c1=O`?
TDP1 inh: inconclusive; FEN1 inh-1: 45µM; APE1 inh: inconclusive; RECQ1 inh-1: inactive; BLM inh: 18µM; FEN1 inh-2: 43

What do the screens show for `CCN(CC)c1ccc(/C=C/c2cccc[n+]2C)c(OC)c1`?
FEN1 inh-1: inconclusive; APE1 inh: inactive; BLM inh: inactive; FEN1 inh-2: 27

What do the screens show for `O=C(CC1C(=O)NCCN1Cc1ccc(-c2ccccc2)cc1)NCCOc1cccnc1` (configuration not stated)?
TDP1 inh: inactive; FEN1 inh-1: inactive; APE1 inh: inactive; RECQ1 inh-1: inconclusive; BLM inh: inactive; RECQ1 inh-2: inactive

How did Cc1ccccc1/C=N/n1c(-c2cc(-c3ccccc3)n[nH]2)n[nH]c1=S do in these assays?
FEN1 inh-1: inactive; APE1 inh: inactive; RECQ1 inh-1: inactive; BLM inh: inactive

Results for CC(C)=CCC1=C(OCC(=O)O)C(=O)c2ccccc2C1=O ?
TDP1 inh: inactive; FEN1 inh-1: inconclusive; APE1 inh: inactive; RECQ1 inh-1: inactive; BLM inh: inconclusive; FEN1 inh-2: 38

What do the screens show for `COc1cc(-c2nnc(SCc3cc(=O)oc4cc(O)c(O)cc34)o2)cc(OC)c1OC`?
FEN1 inh-1: 40µM; APE1 inh: 2µM; RECQ1 inh-1: 1.8µM; BLM inh: 10µM; RECQ1 inh conf: 3.5µM; ADP FP counter: 126µM; RECQ1 inh-2: inconclusive; FEN1 inh-2: 38

Results for CCOc1ccc2c(ccc(/C=C/c3cc(C)c4cccnc4c3O)[n+]2C)c1 ?
FEN1 inh-1: 8.9µM; FEN1 inh-2: 12

Results for COc1ccc(NS(=O)(=O)c2ccc3c(c2)[C@H]2C=CC[C@H]2[C@@H](c2ccc(C(=O)O)cc2)N3)cc1 ?
FEN1 inh-1: 20µM; APE1 inh: inactive; BLM inh: inactive; FEN1 inh-2: 38

How did O=C(Nc1ccccc1)Nc1ncc([N+](=O)[O-])s1 do in these assays?
TDP1 inh: inactive; FEN1 inh-1: inactive; APE1 inh: inactive; RECQ1 inh-1: inactive; BLM inh: inactive

What do the screens show for `COCCn1c(=NC(=O)c2ccc3c(c2)OCCO3)sc2cc(S(N)(=O)=O)ccc21`?
TDP1 inh: inactive; FEN1 inh-1: inactive; APE1 inh: inactive; RECQ1 inh-1: inactive; BLM inh: inactive; FEN1 inh-2: inconclusive

What do the screens show for `CC(=O)N1CCC2(CC1)CCN(c1ccc(-c3ccccc3)cc1)CC2`?
APE1 inh: inactive; RECQ1 inh-1: inactive; BLM inh: inactive

What do the screens show for `CC(C)Nc1ccc(Nc2ccnc3cc4ccccc4cc23)cc1`?
TDP1 inh: inactive; FEN1 inh-1: 25µM; APE1 inh: inconclusive; RECQ1 inh-1: 22µM; BLM inh: inconclusive; RECQ1 inh conf: 22µM; ADP FP counter: inactive; FEN1 inh-2: 24

How did COc1ccc(NC(=O)COC(=O)c2ccc([N+](=O)[O-])o2)cc1Cl do in these assays?
TDP1 inh: inactive; FEN1 inh-1: inconclusive; APE1 inh: inactive; RECQ1 inh-1: inactive; BLM inh: inactive; FEN1 inh-2: 21

How did O=C(CC1C(=O)NCCN1Cc1ccc(F)cc1)NCCOc1cccnc1 (configuration not stated) do in these assays?
FEN1 inh-1: inactive; APE1 inh: inactive; RECQ1 inh-1: inactive; BLM inh: inactive

Results for COc1ccc(Nc2nc(N3CCCCC3)c3ccccc3n2)cc1 ?
TDP1 inh: inactive; FEN1 inh-1: inactive; APE1 inh: inactive; RECQ1 inh-1: inconclusive; BLM inh: inactive

Results for O=C(C[n+]1ccccc1Cl)c1ccc(Br)cc1 ?
FEN1 inh-1: inactive

What do the screens show for `Cc1ccccc1OC(C)C(=O)Nc1ccc2c(c1)OCCO2` (configuration not stated)?
TDP1 inh: inactive; FEN1 inh-1: inactive; APE1 inh: inactive; BLM inh: inactive

How did COC(=O)c1cc2c(-c3ccccc3)c(C)c3ccccn3c-2c1C(=O)OC do in these assays?
TDP1 inh: inactive; FEN1 inh-1: inconclusive; APE1 inh: inactive; RECQ1 inh-1: inactive; BLM inh: inactive; FEN1 inh-2: 85

What do the screens show for `O=C(N/N=C/c1ccc(-c2ccc(Cl)c(C(=O)O)c2)o1)c1cc2c(ccc3ccccc32)o1`?
TDP1 inh: inactive; FEN1 inh-1: 40µM; APE1 inh: inactive; RECQ1 inh-1: inactive; BLM inh: inactive; FEN1 inh-2: 21

What do the screens show for `CN1CCC[C@H]1CCNc1ccc2c(=O)c3ccccc3n(C)c2c1`?
FEN1 inh-1: 56µM; FEN1 inh-2: 43

How did COc1ccc2c([N+](=O)[O-])c(Cl)[nH]c2c1 do in these assays?
TDP1 inh: inactive; FEN1 inh-1: 18µM; APE1 inh: inactive; RECQ1 inh-1: inactive; BLM inh: inactive; FEN1 inh-2: 34

What do the screens show for `O=C1C=C[C@@H](O)[C@H]2[C@@H]3C(=O)N(c4cccc(Oc5ccccc5)c4)C(=O)[C@@H]3CC[C@H]12`?
TDP1 inh: inactive[21 µM]; APE1 inh: inconclusive; RECQ1 inh-1: inactive[11.5 µM]; BLM inh: inactive[12.4 µM]

How did CCOc1ccc(Br)cc1C1=NN(C(C)=O)C(c2ccc([N+](=O)[O-])s2)O1 (configuration not stated) do in these assays?
FEN1 inh-1: inconclusive; APE1 inh: inactive; BLM inh: inactive; FEN1 inh-2: 6.7

Results for Cc1sc(NC(=O)c2ccco2)c(C(c2cccnc2)N2CCN(CCO)CC2)c1C (configuration not stated) ?
TDP1 inh: inactive; FEN1 inh-1: inactive; APE1 inh: inactive; RECQ1 inh-1: inactive; BLM inh: inactive

What do the screens show for `COc1ccc(C(=O)Nc2ccccc2C(=O)Nc2cccnc2)cc1`?
FEN1 inh-1: inactive; APE1 inh: inactive[12.4 µM]; BLM inh: inactive
